# High-throughput results as filed in PubChem.
# HEK cytotox – cytotoxic compounds in HEK 293 cells | HEK 293 viability, ATP luminescence (CellTiter-Glo), 48-72 h | Potency, µM (highest dose often 115 µM), actives largely listed as inhibitors | 94,000 tested, 6.6% active | AID 1345083; also: nearly all actives have a fitted effect of over 60% in size
#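 ATP-coupled CellTiter-Glo luminescence served as viability read-out, recorded 10 min after reagent addition at room temperature. HEK 293 cells, 250 cells/well, had been incubated with pintool-transferred compound for 48 or 72 hr at 37 degree Celsius.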
# GPT2 inh – inhibitors of human GPT2 alanine aminotransferase; Q8TD30; Recombinant GPT2, coupled pyruvate oxidase/HRP Amplex Red fluorescence; Potency, µM (doses to about 57.7 µM), actives largely listed as inhibitors; 100,000 tested, 0.25% active; also: nearly all actives have a fitted effect of over 60% in size
# Target sequence (Q8TD30 whole entry, looked up): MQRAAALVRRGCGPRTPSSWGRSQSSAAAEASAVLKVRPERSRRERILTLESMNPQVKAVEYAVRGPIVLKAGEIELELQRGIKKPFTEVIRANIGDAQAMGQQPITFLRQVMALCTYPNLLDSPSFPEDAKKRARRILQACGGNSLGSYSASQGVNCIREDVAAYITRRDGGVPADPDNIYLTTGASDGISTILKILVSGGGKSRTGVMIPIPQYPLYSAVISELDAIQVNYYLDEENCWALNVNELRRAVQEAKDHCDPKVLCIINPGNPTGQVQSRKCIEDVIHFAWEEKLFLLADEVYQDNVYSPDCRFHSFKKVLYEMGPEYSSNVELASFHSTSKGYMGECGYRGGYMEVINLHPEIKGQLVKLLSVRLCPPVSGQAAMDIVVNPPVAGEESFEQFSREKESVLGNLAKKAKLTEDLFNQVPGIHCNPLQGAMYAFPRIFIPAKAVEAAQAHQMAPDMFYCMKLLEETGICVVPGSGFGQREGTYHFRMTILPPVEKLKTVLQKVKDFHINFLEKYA
#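 Fluorescence read-out: pyruvate from GPT2 turnover coupled to pyruvate oxidase, HRP and Amplex Red (0.2mM ThPP, 0.2U/mL PO and HRP, 50uM Amplex final). Substrates 250uM a-KG, 2mM L-alanine; enzyme 10ng/uL; 30 min RT.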
# NIH3T3 tox – kills NIH 3T3 cells; NIH 3T3 viability, CellTiter-Glo ATP luminescence, 48-72 h; Potency, µM (doses to about 96.7 µM), hits mostly inhibitors; 94,000 tested, 4.3% active; AID 1345082; also: nearly all actives have a fitted effect of over 55% in size
#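 Cytotoxicity was measured by CellTiter-Glo ATP luminescence after 48 or 72 h compound exposure at 37 °C. Mouse NIH 3T3 fibroblasts were seeded at 400 cells/well and dosed by 23 nL pin transfer.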
# hNpr1 antagonist – blocks ANP-stimulated signaling of human Npr1 receptor. Potency, µM (highest dose often 46.3 µM), most hits filed as inhibitors. P16066. HEK293 hNpr1 GloSensor cGMP, ANP-stimulated luminescence. 76,000 tested, 1.6% active; calls by dose curve; also: nearly all actives have a fitted effect of over 60% in size
#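 HEK293 cells stably expressing human Npr1 and cGMP GloSensor pGS-40F, loaded 2 h with 2% GloSensor reagent, given compound 30 min at room temperature. Luminescence read before and 20 min after 0.1 nM hNppA.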
# FLuc inh – inhibitors of firefly (Photinus pyralis) luciferase | P08659 | purified P. pyralis luciferase, luminescence, biochemical | Potency, µM (titrated, usually from 115 µM), hits mostly inhibitors | 76,000 tested, 2.5% active; also: nearly all actives have a fitted effect of over 65% in size
#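 Inhibitors were tested against purified firefly luciferase in a biochemical, low-substrate format (both substrates at 10uM) and luminescence measured with a CCD imager.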
# A number is an active result; 0 = inactive; ? = inconclusive; - = no result shown. The list is not random: actives were taken first. Their share in the collection is about 10%. Unless noted, calls follow the shape of the dose curve; as a rule, active = well fitted curve in the direction sought with a large enough effect; inconclusive = small, poorly fitted or top-dose-only effect, or another doubt; inactive = no such curve, though single readings can be large; an effect the other way counts as inactive or inconclusive.
SMILES,HEK cytotox,GPT2 inh,NIH3T3 tox,hNpr1 antagonist,FLuc inh
COc1ccc(CCNC(=O)c2cn3cc(-c4ccc(C)cc4)sc3n2)cc1,0,0,?,-,-
Clc1ccc(Cn2ccnc2-c2cc3n(n2)CCCNC3)cc1Cl,?,0,25µM,0,0
COc1ccc(CC(=O)Nc2ccc3c(c2)CN(Cc2ccc(OC)cc2OC)C(=O)C(C)O3)cc1 (centres undefined),?,?,?,0,0
CCCCOc1ccc(C(=O)N2CCC[C@H]2c2nc(-c3ccc(C)cc3)no2)cc1,22µM,?,35µM,0,0
Cc1ccc(CNC(=O)Cn2c(-c3ccccc3)nc(C)c(CCO)c2=O)cc1,79µM,0,?,0,0
Cc1c(-c2ccccc2F)[nH]c2ccc(CNC(=O)CCN3CCCC3=O)cc12,?,0,0,0,28µM
c1cncc(Nc2cc3c(cn2)CN(Cc2ccc4[nH]ccc4c2)CCN3)c1,89.1µM,0,?,0,39.8µM
Cc1ccc(CCN2CCC3(Cc4ccccc4CNC3=O)C2)cc1 (centres undefined),0,?,0,-,-
O=C(NC1CCOCC1)c1ccc2c(c1)OCCN(c1ccccc1)C2,79µM,0,?,0,0
COCCn1c(=O)c2c(n1Cc1ccccc1)CN(C(=O)c1cc3ccccc3n1C)CC2,0,0,28µM,0,0
COc1cccc(-c2ccc(C(=O)N3CCC(NC(=O)Nc4ccc(Cl)cc4)CC3)cc2)c1,10µM,0,28µM,-,-
Cc1c(-c2ccccc2F)[nH]c2ccc(CNC(=O)Cn3ccc(=O)[nH]c3=O)cc12,45µM,0,45µM,0,10µM
CNC(=O)N1CCC(C2CCN(C(=O)Cc3ccc(F)cc3)C2)CC1 (centres undefined),0,0,0,0,0
Cc1nn2c(c1-c1ccccc1-c1ccccc1)N(C(=O)Cc1ccccn1)CCC2,?,0,0,0,0
O=C(NCc1cccc(F)c1)C1CCCN(Cc2cccc(-c3cccs3)c2)C1 (centres undefined),?,-,39.8µM,-,-
CC(=O)O[C@H]1CC[C@H](C)[C@@]2(C)[C@H](OC(C)=O)c3c(C)coc3C(=O)[C@H]12,-,0,-,-,-
O=C(Cc1ccc(F)cc1)NC1CCN(c2nccc(Nc3ccccc3F)n2)CC1,?,0,?,-,-
Clc1ccccc1C1(c2ccnc(NC3CC3)n2)CCNCC1,?,0,?,0,0
O=C(NC1CCCCCCC1)C1CCN(C(=O)c2ncn3c2COC(c2ccccc2)C3)CC1 (centres undefined),0,0,0,0,18µM
O=c1n(-c2ccc(F)cc2F)nc2n1CCN(Cc1ccccc1)C2,3.16µM,0,6.31µM,0,?
CC(C)(Oc1nn(Cc2cccc(Cl)c2)c2ccccc12)C(=O)NCCCn1ccnc1,50.1µM,0,31.6µM,?,0
CCC1Oc2ccc(NC(=O)c3ccccc3)cc2CN(Cc2cc(F)cc(F)c2)C1=O (centres undefined),14.1µM,0,?,0,0
COc1cccc(N2C(=O)NC(=NC3CCCC3)C23CCCN([S+](=O)([O-])c2ccccc2)C3)c1 (centres undefined),0,0,0,-,-
Cc1nc(CN2C[C@H](C(=O)Nc3cccc(Cl)c3)C[C@@H]2c2ccc(F)cc2)cs1,50µM,0,50µM,?,0
CC1=C[C@@H](CNC(=O)NC(C)C)[C@H](C(C)C)C[C@H]1Cc1nnc(-c2ccccc2F)o1,79µM,?,32µM,0,0
SMILES,HEK cytotox,GPT2 inh,NIH3T3 tox,hNpr1 antagonist,FLuc inh
O=C(Nc1ccc([C@H]2OCC(=O)N(C3CCOCC3)[C@@H]2CO)cc1)C1CCC1,0,?,0,0,0
O=C1COc2ccc(-c3ccccc3)nc2CN1Cc1ccccc1,112µM,0,?,0,0
Clc1ccccc1C1(c2ccnc(NCc3ccccc3)n2)CCNCC1,?,0,25µM,?,0
CCCC/C=C\CCCCCc1cc(=O)c2ccccc2n1C,-,0,-,-,-
CCc1ccc(CNC(=O)c2cc3c(N4CCCC4)nc(C)cn3n2)cc1,?,0,?,0,0
COc1ccc(C(=O)NC2CCN(C(=O)c3ccc(-c4cccs4)cc3)CC2)cc1,?,0,?,-,-
COc1ccc(CN2C(=O)[C@@H]3C[C@@H](CN3C(C)C)Oc3ccccc32)cc1,0,0,0,0,0
